According to PubChem BioAssay AID602358 (National Center for Advancing Translational Sciences (NCATS), 2012):
Results filed as inconclusive are left out. Calls of active or inactive are those of the source. The call rests on the fitted dose curve; in most records, active means well fitted inhibition curve with a large enough effect; inconclusive means small, poorly fitted or top-dose-only effect; inactive means flat fitted curve, though single readings scatter.

Biological target: Luciferin 4-monooxygenase (Photinus pyralis) (UniProt P08659)
Sequence (P08659 whole entry, looked up): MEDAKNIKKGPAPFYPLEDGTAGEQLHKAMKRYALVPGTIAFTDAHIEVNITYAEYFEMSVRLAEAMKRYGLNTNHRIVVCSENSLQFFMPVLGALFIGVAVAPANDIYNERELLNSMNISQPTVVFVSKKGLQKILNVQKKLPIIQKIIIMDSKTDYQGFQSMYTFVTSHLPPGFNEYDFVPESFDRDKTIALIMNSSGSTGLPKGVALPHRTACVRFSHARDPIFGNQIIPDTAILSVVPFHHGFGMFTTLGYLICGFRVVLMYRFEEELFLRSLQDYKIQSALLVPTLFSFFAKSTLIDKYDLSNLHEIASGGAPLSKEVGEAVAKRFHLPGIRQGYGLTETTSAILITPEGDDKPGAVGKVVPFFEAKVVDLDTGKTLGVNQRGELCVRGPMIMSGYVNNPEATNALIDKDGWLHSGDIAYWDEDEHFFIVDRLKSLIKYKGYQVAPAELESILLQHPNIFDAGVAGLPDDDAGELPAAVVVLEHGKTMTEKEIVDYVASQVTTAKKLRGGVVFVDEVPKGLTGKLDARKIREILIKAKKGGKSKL
Test: FLuc inhibitory activity for the follow-up compounds in a biochemical assay with Km concentrations of substrate and 500microM CoASH
Settings: purified FLuc, Km substrates + 500 uM CoASH, luminescence; series mostly up to 57.5 µM
How it was run: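 Purified P. pyralis luciferase (10 nM) in 50mM Tris acetate pH 7.5, 10mM Mg acetate, with 10uM D-luciferin, 10uM ATP and 500 uM CoASH; 12-point qHTS titration, ~60uM to 0.3nM final. Luminescence read by CCD imager.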

| Compound | Potency |
| --- | --- |
| COc1ccc(C(=O)Nc2ccccc2C(=O)Nc2ccccc2C(=O)O)cc1 | 0.116 µM (active) |
| CC(C)Oc1ccc(C(=O)Nc2ccc(-c3nc4ccccc4s3)cc2)cc1 | inactive |
| CCOc1ccc2nc(NC(=O)Cc3cccs3)sc2c1 | 5.8 µM (active) |
| Cn1c(N/N=C/c2cc3ccccc3nc2Cl)nc2ccccc21 | 0.0231 µM (active) |
| COc1ccc2nc(NC(=O)c3cccc(S(=O)(=O)N4CCOCC4)c3)sc2c1 | 14.6 µM (active) |
